Screens (PubChem BioAssay)
Pf growth 48h – inhibits P. falciparum growth in the first generation, 48 h. P. falciparum luciferase growth in erythrocytes, 48 h. Potency, µM (series often up to 28.7 µM), for the others: at the top dose activity change, negative = inhibition, hits mostly inhibitors. 310,000 tested, 5.9% active; also: potency is read from the fitted curve at half-maximal effect; % is scaled to controls: 0 for no effect and ±100 for the full control effect
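Read-out is firefly luciferase luminescence from an integrated reporter in P. falciparum, so falling signal marks reduced parasite growth. Infected erythrocytes were at 2% hematocrit and 0.1% parasitemia (final) in Albumax-supplemented RPMI 1640.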
HCV inhibitor – HCV inhibition. Huh7.5.1 HCVcc-Cre infection, luciferase reporter, 44 h. Potency, µM (titrated, usually from 41.8 µM), inactives show at the top dose activity change, negative = inhibition, usual class: inhibitors. 340,000 tested, 3.4% active. AID 651820; also: potency is read from the fitted curve at half-maximal effect; % is scaled to controls: 0 for no effect and ±100 for the full control effect
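Whole-lifecycle infectious HCVcc-Cre system; cells 1,000/well, compound then virus (~0.5 moi) added 4 h after plating, 44 h culture. Luciferase read 15 sec following 15 min substrate incubation, room temp.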
HCMV inh – inhibitors of human cytomegalovirus. HFF cells, HCMV-luciferase reporter, 72 h; stronger effect = lower value. activity change, negative = inhibition, % at 57.5 µM. 410,000 tested, 4.5% active; in the data active = activity change below about -60%; inconclusive = no clear call, values can overlap the other calls; inactive = above about -39%; also: % is scaled to controls: 0 for no effect and ±100 for the full control effect
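After 16 h attachment at 37C, HFF cells received test compound and HCMV-luciferase (1 PFU/cell); reporter luminescence read 72 h later, data normalized against buffer-only and known inhibitor Salinomycin.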
Cycloheximide cs – counter-screen hit for Shiga toxin inhibitors, cycloheximide. cell reporter, cycloheximide protein synthesis inhibition counterscreen. max response, %. 300,000 tested, 12% active. AID 2314; in the data active = max response mostly above about 13%, no sharp cut-off; inactive = mostly below about 14%; also: read at 38.3 µM for the half of the compounds with a filed dose; 0% is about no effect
Pf growth 96h – P. falciparum growth inhibition at 96 hour, primary screen for plastid delayed-death inhibitors; 320,000 tested, 6.9% active; AID 504834; P. falciparum luciferase reporter growth, 96 h; Potency, µM (series often up to 28.7 µM), without a hit: at the top dose activity change, negative = inhibition, hits mostly inhibitors; also: potency is read from the fitted curve at half-maximal effect; % is scaled to controls: 0 for no effect and ±100 for the full control effect
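Luminescence readout: decreased luciferase signal marks inhibited growth of reporter-expressing P. falciparum in infected red cells (2% hematocrit, 0.05% parasitemia final), exposed to compound two generations (96 h, 37 C, 5% CO2).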
Shiga inhibitor – Shiga toxin inhibition; Vero cells, Shiga toxin protein synthesis inhibition reporter; inhibition, % at 38.7 µM; 290,000 tested, 9.2% active; in the data active = inhibition mostly above about 28%, no sharp cut-off; inactive = mostly below about 43%; also: 0% is about no effect
* hit, by the source's call; [ ] = dose if it differs, or a comment. An excerpt weighted towards active compounds, which were near 21% of everything screened. Unless noted, calls follow the shape of the dose curve; as a rule, active = well fitted inhibition curve with a large enough effect; inconclusive = small, poorly fitted or top-dose-only effect, or another doubt; inactive = no such curve, though single readings can be large or run the other way.

`C/C(=N\NC(=O)c1cccnc1)c1ccc(Br)cc1` gave Pf growth 48h 19.3%, HCV inhibitor -13.1%, HCMV inh 3.3, Cycloheximide cs 15.7*, Pf growth 96h 15.5% and Shiga inhibitor 27.3.
Screening Cc1c(C(=O)N2CCN(c3ccc([N+](=O)[O-])cc3)CC2)oc2ccccc12 returned Pf growth 48h inconclusive, HCV inhibitor inconclusive, HCMV inh -20.6 and Pf growth 96h inconclusive.
For CC(=O)N1CCN(Cc2nc3cc(NC(=O)C4CCCCC4)ccc3n2C)CC1 the results were Pf growth 48h -22.8%, HCV inhibitor 6.1%, HCMV inh -2.2, Cycloheximide cs -3.3, Pf growth 96h 1.85µM* and Shiga inhibitor -6.6.
Screening CCOc1ccc(S(=O)(=O)N2CCN(CC(O)COc3cccc([N+](=O)[O-])c3)CC2)cc1 (configuration not stated) returned Pf growth 48h inconclusive, HCV inhibitor -26.1%, HCMV inh -37.5, Cycloheximide cs -2.0, Pf growth 96h inconclusive and Shiga inhibitor -3.3.
Screening CCO[C@H]1OC(C(=O)N2CCN(Cc3ccccc3)CC2)=C[C@@H](C)[C@@H]1CCCO returned Pf growth 48h 4.1%, HCV inhibitor 6.3%, HCMV inh -12.1, Cycloheximide cs -1.3, Pf growth 96h 0.0% and Shiga inhibitor -6.9.
For Cc1ccc(S(=O)(=O)N2C[C@@H](C)[C@]3(C2)[C@H](O)[C@H](OC(=O)NC2CC2)C[C@H]2C(=O)N(c4ccccc4)C(=O)[C@H]23)cc1 the results were HCMV inh -4.3.
CCN1CCCC1CNC(=O)Cn1cnc2sc(C)c(S(=O)(=O)N3CCC(C)CC3)c2c1=O (configuration not stated) was read as Pf growth 48h -1.6%, HCV inhibitor inconclusive, Cycloheximide cs -3.6, Pf growth 96h 6.57µM* and Shiga inhibitor -0.6.
Screening CCOC(=O)CCNC(=O)N1CCCC(Cc2ccccc2)(C(=O)OCC)C1 (configuration not stated) returned Pf growth 48h -29.5%, HCV inhibitor 16.8%, HCMV inh 26.9, Cycloheximide cs -3.2, Pf growth 96h -85.0% and Shiga inhibitor -4.4.
Screening Cc1ncc(N=Nc2ccccc2)c(-c2ccccc2)n1 returned Pf growth 48h inconclusive, HCV inhibitor 10µM*, HCMV inh -3.7, Cycloheximide cs -2.9, Pf growth 96h 10.7% and Shiga inhibitor -4.6.
`CN1CCN(C(=O)c2cc3ccccc3[nH]2)CC1` gave Pf growth 48h 5.7%, HCV inhibitor 24.4%, HCMV inh 37.5, Cycloheximide cs -2.1 and Pf growth 96h inconclusive.
C/C(=N\Nc1nc2ccccc2c(=O)n1O)c1ccco1 was read as Pf growth 48h 161.8%, HCV inhibitor -6.1%, HCMV inh 95.8, Cycloheximide cs 46.7*, Pf growth 96h 280.2% and Shiga inhibitor 62.0*.
For O=C(NCC(c1cccs1)N1CCOCC1)C1CCN(S(=O)(=O)c2cccc(C(F)(F)F)c2)CC1 (configuration not stated) the results were Pf growth 48h inconclusive, HCV inhibitor -5.3%[8.37 µM], HCMV inh 11.6 and Pf growth 96h 10.4µM*.
`Brc1ccc(-c2c[n+]3c(n2-c2ccccc2)SCC3)cc1` gave Pf growth 48h inconclusive, HCV inhibitor -15.1%, HCMV inh -72.6*, Cycloheximide cs -1.2, Pf growth 96h inconclusive and Shiga inhibitor -3.5.
`CCOc1ccc(CCNC(=O)CCc2nnc3ccc(N4CCOCC4)nn23)cc1OCC` gave Pf growth 48h -1.9%, HCV inhibitor 2.4%, HCMV inh -13.3, Cycloheximide cs -1.6, Pf growth 96h 13.1µM* and Shiga inhibitor 0.4.
Screening COc1ccc(OC)c(CCNC(=O)Cn2cccc2C(=O)c2ccccc2)c1 returned Pf growth 48h 4.8%, HCV inhibitor inconclusive, HCMV inh 32.1, Cycloheximide cs -1.3, Pf growth 96h 20.1% and Shiga inhibitor -9.7.
Screening COC(=O)c1ccc(NC(=S)NCc2ccco2)cc1 returned Pf growth 48h 18.2%, HCV inhibitor -17.6%, HCMV inh inconclusive, Cycloheximide cs 11.8, Pf growth 96h inconclusive and Shiga inhibitor 28.7.
For COc1cccc(C2=CC(c3cc(OC)ccc3OC)n3nnnc3N2)c1 (configuration not stated) the results were Pf growth 48h -12.2%, HCV inhibitor inconclusive, HCMV inh -34.1, Cycloheximide cs 14.6, Pf growth 96h inconclusive and Shiga inhibitor -4.5.
Screening Cc1cc(=O)oc2cc(OCC(=O)OCC(=O)NC3CC3)ccc12 returned Pf growth 48h 33.0%, HCV inhibitor 14.2%, HCMV inh -4.8, Cycloheximide cs -2.1, Pf growth 96h inconclusive and Shiga inhibitor 15.0.
CCOc1ccc(CCNC(=O)CN2C(=O)c3cccnc3Oc3ccc(Cl)cc32)cc1 was read as Pf growth 48h inconclusive, HCV inhibitor inconclusive, HCMV inh inconclusive, Cycloheximide cs 12.3, Pf growth 96h inconclusive and Shiga inhibitor 19.9.
For CC1CN(S(=O)(=O)c2cccc(-c3cn4ccccc4n3)c2)CC(C)O1 (configuration not stated) the results were Pf growth 48h inconclusive, HCV inhibitor inconclusive, HCMV inh -86.0*, Cycloheximide cs 19.1 and Shiga inhibitor -20.7.
For CC(=O)Oc1ccc2ccccc2c1C(NC(=O)Cc1ccccc1)c1ccc(Cl)cc1 (configuration not stated) the results were Pf growth 48h 4.65µM*, HCV inhibitor 10µM*, HCMV inh -27.5, Cycloheximide cs -0.7, Pf growth 96h 2.94µM* and Shiga inhibitor -15.8.
O=C(C1CCCCC1)N(Cc1cccnc1)c1nc2ccc(F)cc2s1 was read as HCMV inh 1.2.
Screening O=C(O)c1ccc2c(c1)C(=O)N(c1nccs1)C2=O returned Pf growth 48h 3.29µM*, HCV inhibitor 12.5%, HCMV inh -30.5, Cycloheximide cs -4.2, Pf growth 96h 7.1% and Shiga inhibitor 19.9.
Screening CCc1nc(NC(C)(C)C)c2cnn(-c3ccccc3)c2n1 returned Pf growth 48h 50.8%, HCV inhibitor inconclusive, HCMV inh inconclusive, Cycloheximide cs 40.8*, Pf growth 96h -6.4% and Shiga inhibitor 98.6*.
For COc1ccc(Cl)c2sc(N3CCN(C(=O)c4ccco4)CC3)nc12 the results were Pf growth 48h inconclusive, HCV inhibitor inconclusive, HCMV inh -19.5 and Pf growth 96h inconclusive.
`CC1CN(C(=O)Nc2ccccc2)c2ccccc2-[n+]2ccsc21` (configuration not stated) gave Pf growth 48h -4.0%, HCV inhibitor inconclusive, HCMV inh -38.9, Cycloheximide cs -2.0, Pf growth 96h 0.8% and Shiga inhibitor 18.7.
For O=C(NCCCn1ccnc1)c1cc2c(ccc3ccccc32)o1 the results were Pf growth 48h 41.3%, HCV inhibitor 18.7%, HCMV inh 76.7, Cycloheximide cs 30.7*, Pf growth 96h -11.1% and Shiga inhibitor 67.7.
`COc1ccc(C2C(C(=O)Nc3cc(C)on3)c3ccccc3C(=O)N2C)cc1OC` (configuration not stated) gave Pf growth 48h inconclusive, HCV inhibitor 26.7%, HCMV inh 64.7, Cycloheximide cs -0.1, Pf growth 96h inconclusive and Shiga inhibitor -15.3.
`CCN(CC)c1ccc(C(=O)NCc2ccc3c(c2)CCN3C(C)=O)cc1` gave HCMV inh -23.1.
`Cc1cc(C)c2nc(NC(=O)C3CSC4(C)CCC(=O)N34)sc2c1` (configuration not stated) gave Pf growth 48h -16.6%, HCV inhibitor inconclusive, HCMV inh inconclusive and Pf growth 96h 39.7%.
